Screening results as filed in PubChem.
RE007 growth inh = less growth of the S. pombe RE007 Vpr strain. Potency, µM (highest dose often 92.2 µM), inactives show at the top dose activity change, negative = less growth, usual class: inhibitors. 0.21% of 360,000 active. AID 651644. S. pombe RE007 Vpr strain, BacTiter-Glo ATP luminescence, 24 h; active = well fitted falling curve with a large enough effect; inconclusive = small, poorly fitted or top-dose-only effect; inactive = no such curve, though single readings can be large or run the other way; also: potency is read from the fitted curve at half-maximal effect; % is scaled to controls: 0 for no effect and ±100 for the full control effect; nearly all actives have a fitted effect of over 50% in size
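Fission yeast strain RE007, carrying one chromosomally integrated HIV-1 vpr copy, was seeded at OD 0.01 in PMG+AL medium with 23 nL pinned compound. After 24 h at 30 °C and 99% humidity, viability was read by BacTiter-Glo luminescence.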
LmPK inh = LmPK (Leishmania mexicana) enzyme inhibition; Potency, µM (doses to about 57.5 µM), without a hit: at the top dose activity change, negative = inhibition, hits mostly inhibitors; 0.37% of 290,000 active; purified LmPK, Kinase-Glo ATP luminescence, 1 h; AID 1721; also: potency is read from the fitted curve at half-maximal effect; % is scaled to controls: 0 for no effect and ±100 for the full control effect
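Pyruvate kinase activity monitored as ATP production (luciferase luminescence). Conditions: 0.1 nM enzyme, 0.5 mM PEP, 0.1 mM ADP, 1 h, RT; normalized against uninhibited and no-enzyme wells.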
Giardia FBPA inh = Giardia lamblia aldolase inhibition. A8B2U2. purified Giardia FBPA. Potency, µM (highest dose often 59.6 µM), for the others: at the highest dose activity, negative = inhibition, actives largely listed as inhibitors. 0.71% of 290,000 active; also: potency is read from the fitted curve at half-maximal effect; % is scaled to controls: 0 for no effect and ±100 for the full control effect; nearly all actives have a fitted effect of over 55% in size
Target sequence (A8B2U2 whole entry, looked up): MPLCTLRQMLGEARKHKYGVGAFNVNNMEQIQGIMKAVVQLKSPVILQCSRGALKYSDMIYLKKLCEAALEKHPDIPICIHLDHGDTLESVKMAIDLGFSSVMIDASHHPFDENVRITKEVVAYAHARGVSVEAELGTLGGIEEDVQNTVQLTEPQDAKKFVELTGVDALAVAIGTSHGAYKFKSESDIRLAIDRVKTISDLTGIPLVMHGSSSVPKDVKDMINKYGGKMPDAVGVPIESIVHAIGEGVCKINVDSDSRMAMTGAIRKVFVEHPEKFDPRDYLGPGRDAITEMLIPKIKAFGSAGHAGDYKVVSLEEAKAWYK
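40 nM FBPA preincubated 10 min at RT with compound (up to 57.5 uM final), then substrate plus GAPDH/TPI/NAD/arsenate coupling and diaphorase/resazurin added. Fluorescence read after 20 min at RT, 525/598 nm.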
Shiga inhibitor = blocks Shiga toxin action in Vero cells; Vero cells, Shiga toxin protein synthesis inhibition reporter; inhibition, % at 38.7 µM; 9.2% of 290,000 active; in the data active = inhibition mostly above about 28%, no sharp cut-off; inactive = mostly below about 43%; also: 0% is about no effect
Cycloheximide cs = counter-screen for Shiga toxin inhibitors: cycloheximide protein synthesis inhibition; cell reporter, cycloheximide protein synthesis inhibition counterscreen; max response, %; 12% of 300,000 active; in the data active = max response mostly above about 13%, no sharp cut-off; inactive = mostly below about 14%; also: read at 38.3 µM for the half of the compounds with a filed dose; 0% is about no effect
Tb PYK inh = inhibitors of Trypanosoma brucei pyruvate kinase | TbPYK enzyme, Kinase-Glo Plus ATP luminescence, 45 min | Potency, µM (titrated, usually from 76.8 µM), for the others: top-dose activity, negative = inhibition, most hits filed as inhibitors | AID 624173 | 0.12% of 410,000 active; also: potency is read from the fitted curve at half-maximal effect; % is scaled to controls: 0 for no effect and ±100 for the full control effect; nearly all actives have a fitted effect of over 50% in size
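Luminescence from Kinase-Glo Plus, added after a 45-minute room-temperature reaction, served as the end-point read-out. The enzyme and substrate were preincubated with compound before ADP (130 uM final) initiated turnover. Concentration-effect curves came from normalized qHTS data.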
* marks the source's active call; other numbers are inactive results; ? = inconclusive; . = no result given; + = active, no number; [ ] = another dose, or the depositor's remark. Only a selection was taken, and hits are over-represented in it overall. Unless noted, calls follow the shape of the dose curve; as a rule, active = well fitted curve in the direction sought with a large enough effect; inconclusive = small, poorly fitted or top-dose-only effect, or another doubt; inactive = no such curve, though single readings can be large; an effect the other way counts as inactive or inconclusive.

SMILES	RE007 growth inh	LmPK inh	Giardia FBPA inh	Shiga inhibitor	Cycloheximide cs	Tb PYK inh
CCn1cc(C(=O)N(C)c2ccc(OC)cc2OC)c2cc(OC)c(OC)cc2c1=O	-0.1%	1.7%	6.5%	58.0*	47.1*	4.9%
Nc1ncc(Br)cc1S(=O)(=O)NCCC(=O)NCCc1ccccc1	3.3%	-0.1%	.	12.5	26.9*	-2.8%
N#Cc1ccsc1NC(=O)COC(=O)C1=NNC(=O)CC1	-4.8%	.	.	.	.	2.9%
O=C1CS/C(=C/C(=O)c2cccc(Cl)c2)N1	-10.3%	-9.1%	5.3%	56.0	27.2*	-1.5%
Cc1ccc(OCCNC(=O)CCNC(=O)c2ccc(Cl)cc2)cc1	-12.1%	.	.	.	.	-4.6%
O=C(CNC(=O)c1ccco1)Nc1ccncc1	-17.0%	.	.	.	.	-1.6%
O=C(CN1CCCC1)N1c2ccccc2C=Cc2ccccc21	-0.6%	-9.4%	-4.8%	13.7	-1.6	2.1%
CCSc1nnc(CNC(=O)C23CC4CC(CC(C4)C2)C3)n1C1CCCCC1	19.4%	3.2%	5.9%	8.7	-0.7	-14.4%
CCCC(=O)Nc1ccc(NC(=O)Cc2ccccc2)cn1	7.9%	1.0%	-0.1%	-7.7	-1.4	-1.1%
CCOC(=O)c1cnc2c(C(=O)OC)cccc2c1NCc1ccco1	8.6%	1.6%	-4.4%	-8.7	6.5	-6.7%
CCOc1ccc(NC(=S)NC(=O)c2ccco2)cc1	-14.7%	-7.4%	-22.6%	85.3*	62.4*	-4.2%
COc1cc(C(=O)Nc2ccc3c(c2)OCCO3)ccc1OC(F)F	3.5%	?	10.6%	66.3*	33.5*	-3.8%
CCOc1ccc(OCC(=O)Nc2ccccc2C(F)(F)F)cc1	-3.6%	-1.6%	0.4%	31.5	22.8*	1.3%
O=C(COC(=O)c1ccc2c(c1)OCCO2)Nc1ccc(F)cc1F	-5.7%	.	.	.	.	-8.2%
COc1cccc2sc(Nc3nc(-c4ccncc4)cs3)nc12	-8.9%	5.2%	4.3%	25.5	11.1	-17.1%
Cc1ccc(-n2ncc(Br)c(Br)c2=O)cc1	15.8µM*	-4.8%	6.4%	-22.5	-8.7	-1.1%
CC1=NN(c2ccccc2)C(=O)C1N=Nc1ccc(N)cc1 (configuration not stated)	?	-14.9%	?	80.3*	55.2*	-16.0%
O=C(CN1CCCC1)Nc1ccc2c(c1)CCC2	-28.3%	-1.5%	?	34.8*	23.5*	-6.8%
CCOc1ccccc1-c1nnc(CS(=O)(=O)c2ccccc2)o1	-0.8%	0.0%	8.9%	-5.4	6.1	-8.8%
Nc1nc(CSCCO)nc(Nc2ccc(F)cc2)n1	1.3%	0.5%	3.9%	-3.0	25.2*	4.3%
O=C(Cc1ccccc1)N/N=C/c1ccccc1Cl	0.5%	-4.0%	-12.5%	53.2	40.9*	-3.7%
CN1CCc2c(sc(NC(=O)C3CCCN3S(=O)(=O)c3ccc(Cl)s3)c2C(N)=O)C1 (configuration not stated)	2.8%	.	.	.	.	-8.3%
COC(C(=O)N1CCC(CCC(=O)Nc2ccccc2)CC1)c1ccccc1 (configuration not stated)	-12.5%	-5.0%	.	47.7*	36.8*	2.5%
COc1ccc(C(=O)Nc2cnccn2)cc1[N+](=O)[O-]	13.4%	-5.6%	5.6%	-6.5	0.6	3.5%
Cc1ccc(NC(=O)c2ccc(COc3ccccc3)o2)nc1	-14.2%	-3.6%	.	54.6*	26.2*	-2.6%
SMILES	RE007 growth inh	LmPK inh	Giardia FBPA inh	Shiga inhibitor	Cycloheximide cs	Tb PYK inh
CCC(C)C(NC)C(=O)O (configuration not stated)	.	.	-8.1%	.	.	.
C[C@@H]1C(=O)O[C@H](C)[C@H]1C[C@@H](O)[C@](C)(O)C1CC[C@@]2(O)C3=CC(=O)[C@@H]4C[C@@H](O)[C@@H](O)C[C@]4(C)C3CC[C@]12C (some centres not stated)	23.0%	.	.	.	.	-1.4%
O=C(O)c1ccccc1SCc1csc(-c2ccccc2)n1	-11.1%	-3.8%	.	38.1	32.2*	-8.3%
O=C(c1cccs1)N1CCCc2cc(NS(=O)(=O)c3ccc(Br)cc3)ccc21	.	.	.	.	.	-1.4%
CCOC(=O)c1c(C)c(C(=O)Nc2cc(F)ccc2F)c(C)n1C	1.7%	3.0%	1.9%	-4.0	-2.8	-24.8%
Cc1ccc(CNC(=O)c2ccc(OCC3CCCO3)cc2)cc1 (configuration not stated)	.	1.0%	5.1%	16.4	15.2*	-7.2%
Cc1ccc(NC(=O)c2ccccc2)cc1OC(=O)c1ccccc1	-3.9%	-3.3%	-5.1%	-3.2	12.9*	?
CCC(=O)N=c1sc2ccccc2n1-c1ccccc1	-0.4%	-2.2%	-1.0%	29.5	-2.4	3.2%
COc1ccccc1N/C(=N/S(=O)(=O)c1ccc(C)cc1)c1ccccc1	0.3%	7.9%	-1.2%	-7.9	5.7	2.2%
CCCC[C@@H]1C[C@H]1C(NC(=O)c1ccco1)c1ccc(Cl)cc1 (some centres not stated)	.	.	-2.0%	.	.	.
CC(=Nc1ccccc1N)c1c(C)cc(=O)n(O)c1O	.	.	15.8µM*	57.3*	31.2*	.
O=C(COC(=O)/C=C/c1ccc(F)cc1)NC1CCCCCC1	5.0%	.	.	.	.	5.8%
N#Cc1cc2c(nc1SCC1COc3ccccc3O1)CCC2 (configuration not stated)	2.7%	5.4%	-0.5%	58.3*	35.4*	-5.9%
O=C(Nc1cc2c(cc1Br)OCCO2)c1ccco1	-21.2%	-8.5%	-0.6%	+	39.7*	-21.5%
CCOc1ccc(C(=O)C(C)OC(=O)CN2C(=O)NC(C)(C)C2=O)cc1 (configuration not stated)	21.7%	.	.	.	.	-3.0%
O=C(Nc1ccc2c(c1)OCCO2)C1CC1c1ccccc1 (configuration not stated)	22.7%	-0.4%	-5.0%	93.8*	65.1*	-2.6%
O=C(c1[nH]c(C(F)(F)F)nc1-c1ccccc1)N1CCc2ccccc2C1	5.4%	.	.	.	.	5.6%
CC1CCCCN1C(=O)CSc1ccc(-c2ccc(F)cc2)nn1 (configuration not stated)	-1.4%	5.0%	1.2%	41.3	18.9*	-6.5%
COc1ccc(CCNC(=O)c2cccc(-n3cnc4cccnc43)c2C)cc1OC	.	.	.	.	.	-12.4%[15.4 µM]
CCOc1ccc2ccc(OCC)c(/C=N/n3cnnc3)c2c1	-14.5%	2.7%	1.9%	30.7	9.4*	-1.2%
O=C(NC1CCCCCCC1O)c1ccccc1 (configuration not stated)	2.8%	.	.	.	.	-3.3%
COc1ccc2c(c1)Sc1ccccc1N2	?	-14.0%	-12.2%	29.1	30.5*	-10.3%
CC(NCCC1(Cc2ccccc2Cl)CCOC(C)(C)C1)c1cccs1 (configuration not stated)	-13.7%	-5.8%	-2.2%	-11.0	-0.6	1.2%
